Source: PubChem BioAssay AID1645851 (National Center for Advancing Translational Sciences (NCATS), 2021)
The campaign covered roughly 140,000 compounds. About 1,200 (0.86%) were called active. The full list was thinned out, with actives kept by preference. A number with no mark means an inactive call. Cut-off read from the data, not from the text of the source: active = activity change below about -25%; inactive = the rest.

These compounds were tested against Inositol hexakisphosphate kinase 1 (Homo sapiens) (UniProt Q92551) (assay: Primary qHTS assay for small molecule inhibitors of Inositol hexaphosphate kinase 1 (IP6K1)). Conditions: ADP-Glo luminescence, 2 h, stronger effect = lower value.
Description: Assay Provider: Huijun Wei, M.S., Ph.D. School of Medicine, Johns Hopkins University, Baltimore, MD Inositol hexakisphosphate kinases (IP6Ks) catalyze pyrophosphorylation of inositol hexakisphosphate (IP6) into inositol 5-diphospho-1,2,3,4,6-pentakisphosphate (IP7), which is involved in numerous areas of cell physiology including glucose homeostasis, blood coagulation and neurological development. Inhibition of IP6Ks may be effective for the treatment of Type II diabetes, thrombosis, and psychiatric disorders. We performed a quantitative high throughput screen (qHTS) of 158,410 compounds for IP6K1 inhibitors using ankinase activity ADP-Glo Max assay. […] Medicinal chemistry SAR efforts in three chemical series identified potent IP6K1 inhibitors, which were further validated in an orthogonal LC-MS IP7 analysis.
PROTOCOL TABLE SEQUENCE No. (e.g., 1, 2, 3, etc.); […] (e.g., Cells, Incubation, Reagent, etc.); VALUE and DESCRIPTION. 1. Reagent, 3 uL of 1.3 mM ATP and 130 uM IP6 mixture in assay buffer was dispensed to a white, 1536-well assay plate. 2. Compound, 23 nL of compounds of the top two doses (57.5 uM and 19.1 uM final concentration) of the libraries were dispensed into the mixture using the Kalypsis pintool. 3. Reagent, 1 uL of 2.4 uM IP6K1 was dispensed to the assay plates. 4. Incubation, 2 hr incubation at room temperature. 5. Reagent, 2 uL of ADP-Glo reagent was added to the wells. 6. Incubation, 1 hr incubation at room temperature. 7. Reagent, 4 uL or ADP-Glo substate was added to the wells. 8. Incubation, 45 min incubation at room temperature. 9. Detection, luminescence signal was detected using the ViewLux microplate imager (PerkinElmer).
% is set by controls: 0 for no effect and ±100 for the full control effect.
Note: series mostly up to about 58 µM.

Chain of Inositol hexakisphosphate kinase 1 (Homo sapiens) (Q92551 whole entry, looked up): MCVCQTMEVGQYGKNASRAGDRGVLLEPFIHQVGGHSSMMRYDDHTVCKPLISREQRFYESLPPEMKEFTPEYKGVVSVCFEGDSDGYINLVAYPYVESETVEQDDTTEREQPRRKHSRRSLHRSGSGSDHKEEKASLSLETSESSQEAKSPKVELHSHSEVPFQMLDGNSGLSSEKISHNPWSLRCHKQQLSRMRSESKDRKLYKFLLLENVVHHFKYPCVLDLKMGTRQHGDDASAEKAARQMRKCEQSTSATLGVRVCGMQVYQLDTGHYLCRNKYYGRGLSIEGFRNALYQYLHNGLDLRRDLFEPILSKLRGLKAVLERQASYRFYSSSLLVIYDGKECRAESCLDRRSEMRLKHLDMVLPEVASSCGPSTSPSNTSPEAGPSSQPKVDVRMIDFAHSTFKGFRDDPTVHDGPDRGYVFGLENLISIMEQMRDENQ

SMILES	activity change
C[C@@H]1C[C@@H](O)[C@]2(O)O[C@@H]3C[C@@]4(C=O)C(CC[C@@H]5C4CC[C@]4(C)[C@@H](C6=CC(=O)OC6)CC[C@]54O)C[C@H]3O[C@@H]2O1 (stereo not given in full)	17.6%
CO[C@]12CC[C@@]3(C[C@@H]1[C@](C)(O)C(C)(C)C)[C@@H]1Cc4ccc(O)c5c4[C@@]3(CCN1CC1CC1)[C@H]2O5	0.147%
NC(=O)[C@@H](CC1CC1)[C@@H](CCC(F)(F)F)C(=O)N[C@H]1N=C(c2ccccc2)c2cccc(F)c2NC1=O	10.6%
Oc1ccc2c3c1O[C@H]1c4[nH]c5c(N=C=S)cccc5c4C[C@@]4(O)[C@@H](C2)N(CC2CC2)CC[C@]314	-97.1% (active)
C/C=C(\C)C(O)C(C)/C=C(C)/C=C/C/C(C)=C/Cc1nc(OC)c(OC)c(O[C@@H]2O[C@@H](C)[C@H](O)[C@@H](O)[C@H]2O)c1C (stereo not given in full)	-8.45%
